Sampled rows, rich in hits. Any-hit rate of the full collection: about 5%.
VACV Venus inh = inhibitors of vaccinia virus (Venus reporter) | Vaccinia virus Venus reporter expression, fluorescence | Potency, µM (top dose mostly 36.5 µM), for inactives: top-dose activity change, negative = inhibition, most hits filed as inhibitors | 330,000 compounds, 0.46% hits; calls by dose curve; tested in A549 cells; note: potency is the fitted concentration of half-maximal effect; nearly all actives have a fitted effect of over 30% in size
Tb PYK inh = blocks Trypanosoma brucei pyruvate kinase. Q57TT1. TbPYK enzyme, Kinase-Glo Plus ATP luminescence, 45 min. Potency, µM (top dose mostly 76.8 µM), for inactives: at the highest dose activity, negative = inhibition, most hits filed as inhibitors. 410,000 compounds, 0.12% hits; note: potency is the fitted concentration of half-maximal effect; nearly all actives have a fitted effect of over 50% in size
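In this concentration-response screen, enzyme-free wells defined baseline while DMSO plates tracked drift. Each reaction combined TbPYK, substrate, compound and 130 uM ADP for 45 min at room temperature. Kinase-Glo Plus luminescence gave the signal.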
VACV mCherry inh = vaccinia inhibition (mCherry reporter). 310,000 compounds, 0.63% hits. Potency, µM (top dose mostly 36.5 µM), for the others: at the highest dose activity change, negative = inhibition, hits mostly inhibitors. Vaccinia virus mCherry reporter infection, fluorescence; calls by dose curve; tested in A549 cells; note: potency is the fitted concentration of half-maximal effect; nearly all actives have a fitted effect of over 35% in size
LmPK inhibitor = inhibitors of Leishmania mexicana pyruvate kinase; Q27686; purified LmPK, Kinase-Glo ATP luminescence, 1 h; Potency, µM (titrated, usually from 57.5 µM), for the others: top-dose activity change, negative = inhibition, hits mostly inhibitors; 290,000 compounds, 0.37% hits; AID 1721; note: potency is the fitted concentration of half-maximal effect
Target sequence (Q27686 whole entry, looked up): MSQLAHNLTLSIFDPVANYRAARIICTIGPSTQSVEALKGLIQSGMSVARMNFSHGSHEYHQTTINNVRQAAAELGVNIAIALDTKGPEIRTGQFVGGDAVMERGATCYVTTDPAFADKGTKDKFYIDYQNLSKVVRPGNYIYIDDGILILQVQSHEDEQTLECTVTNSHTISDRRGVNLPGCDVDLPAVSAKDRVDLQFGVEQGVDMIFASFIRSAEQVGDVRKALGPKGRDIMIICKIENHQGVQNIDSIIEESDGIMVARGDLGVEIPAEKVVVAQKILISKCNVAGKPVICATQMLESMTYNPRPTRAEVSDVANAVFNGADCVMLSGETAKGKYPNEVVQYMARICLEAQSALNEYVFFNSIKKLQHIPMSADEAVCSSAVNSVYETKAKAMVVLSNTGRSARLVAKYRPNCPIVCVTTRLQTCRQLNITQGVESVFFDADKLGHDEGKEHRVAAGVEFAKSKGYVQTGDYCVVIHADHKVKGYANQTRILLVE
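0.1 nM LmPK, 0.5 mM PEP, 0.1 mM ADP; 50 mM imidazole pH 7.2, 7 mM MgCl2, 50 mM KCl; 1 h RT. Kinase-Glo luminescence readout, normalized to no-enzyme (full inhibition) and uninhibited wells.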
HCMV inh = human cytomegalovirus inhibition | activity change, negative = inhibition, % at 57.5 µM | HFF cells, HCMV-luciferase reporter, 72 h; active compounds read low | 410,000 compounds, 4.5% hits; in the data active = activity change below about -60%; inconclusive = no clear call, values can overlap the other calls; inactive = above about -39%
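Human foreskin fibroblasts infected with luciferase-reporter HCMV at MOI 1 PFU/cell, compounds at two doses. Luciferase measured 72 h post infection; normalized to buffer-only basal and Salinomycin (10uM) controls.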
* hit, by the source's call; i = inactive; ? = inconclusive; . = not tested or not shown; [ ] = dose if it differs, or a comment. Unless noted, calls come from the whole dose curve; as a rule, active = well fitted curve in the direction sought with a large enough effect; inconclusive = small, poorly fitted or top-dose-only effect, or another doubt; inactive = no such curve, though single readings can be large; an effect the other way counts as inactive or inconclusive. % is set by controls: 0 for no effect and ±100 for the full control effect.

SMILES | VACV Venus inh | Tb PYK inh | VACV mCherry inh | LmPK inhibitor | HCMV inh
O=C(c1csc(Nc2cccc3ccccc23)n1)N1CCCC1 | . | -17.2% | . | 2.7% | 0.0
CCOCCCNC(=O)CN1C2CCC1CC(O)(c1ccc(OC)cc1)C2 (stereo not given) | -1.5% | -0.1% | -17.8% | -1.3% | 11.0
CC(C)C[C@H]1CN=C(Nc2ccccc2)N1CCCC1CCCC1 | -27.4% | 8.0% | -28.5% | 0.8% | -70.0*
CC(=O)C1(C)C(=O)N(c2ccc(C)cc2)C(=O)N1c1ccc(C)cc1 (stereo not given) | -3.2% | 1.4% | i | . | -26.5
CC1CCC2(CC1)NC(=O)N(NC(=O)CCl)C2=O (stereo not given) | ? | -9.3% | 15.8µM* | -0.7% | -62.5*
CC(=O)Nc1ccc(NC(=O)c2cccc(S(=O)(=O)N(C)C3CCCCC3)c2)cc1 | . | 0.0% | . | . | 0.0
CC(C)CNC(=O)C1(C)CCCN1Cc1ccc(S(C)(=O)=O)cc1 (stereo not given) | -4.1% | 0.4% | 5.3% | . | -101.6*
c1ccc2c(c1)-c1ccccc1C2N1CCOCC1 | 0.6% | 18.9% | -9.7% | . | -18.6
CCN(C(=O)c1cccs1)c1nnc(-c2ccncc2)s1 | -6.9% | 5.6% | -3.9% | 0.7% | -64.6*
O=C(c1ccc(Br)s1)N1CCN(c2ccccn2)CC1 | -19.5% | -2.5% | -16.2% | -7.5% | -2.0
CCOc1ccccc1C(=O)Nc1ccc2nc3c(c(Nc4ccc(OC)c(OC)c4)c2c1)CCCC3 | ? | 2.0% | -29.8% | . | -103.0*
CCOC(=O)c1c(C)c(C)n(Cc2cccc(OC)c2OC)c1C | -8.0% | 10.0% | i | -1.9% | -85.0*
COc1ccc(CCNC2CC(=O)N(CCc3ccccc3)C2=O)cc1 (stereo not given) | -3.8% | -1.6% | -26.7% | -0.7% | 0.1
CC(=O)C1CCC2(O)C3CCC4=CC(=O)CCC4(C)C3CCC12C (stereo not given) | -6.2% | -1.2% | -0.3% | . | -6.1
COc1ccc(S(=O)(=O)n2nc(C)c(S(=O)(=O)N3CCC(C)CC3)c2C)cc1C | -8.7% | -8.9% | 3.9% | . | 6.8
CC(=O)c1cc(C#N)c(Oc2cc(C)cc(C)c2)nc1C | -19.3% | ? | -20.9% | -3.7% | 14.8
O=C(c1ccc(Cl)c(S(=O)(=O)N2CCc3ccccc32)c1)N1CCN(c2ccccc2O)CC1 | -25.0% | 1.7% | -15.6% | . | -39.2
O=c1cnnc(N/N=C/c2ccccn2)[nH]1 | -19.8% | -17.4% | 2.24µM* | -1.7% | -32.3
COc1cc(C2Nc3ccc4ncccc4c3C3=C2C(=O)CC(C)(C)C3)cc(OC)c1O (stereo not given) | . | 2.2% | . | 4.7% | -82.6*
CC1CC(C)CN(S(=O)(=O)c2cc3c4c(c2)CCN4C(=O)CC3)C1 (stereo not given) | -9.4% | 7.0% | -7.8% | . | -7.7
COc1ccc(C(=O)NC(=S)Nc2cccc(S(=O)(=O)N3CCOCC3)c2)cc1 | ? | 2.7% | -29.5% | -1.1% | -32.3
Cc1ccc(N2C(=O)[C@@H]3[C@H](C2=O)C2CCCN2[C@@H]3C(=O)c2ccccc2)cc1 (stereo not given in full) | -1.5% | -17.7% | -10.2% | 0.8% | ?
COc1cc(OC)c2c(-c3cccc(-c4ccc(O)cc4)c3)cc(=O)oc2c1 | ? | 2.6% | ? | . | -13.7
Oc1c(CN2CCc3ccccc3C2)cc(Cl)c2cccnc12 | ? | -11.2% | 2.51µM* | 14.9% | .
COc1ccccc1C(=O)NC(=S)Nc1ccc(Cc2ccncc2)cc1 | . | 3.8% | . | 2.0% | -76.3*
SMILES | VACV Venus inh | Tb PYK inh | VACV mCherry inh | LmPK inhibitor | HCMV inh
CCOc1ccc(NC(=O)CN(C)C(=O)C2CCN(c3ncnc4sc(C)c(C)c34)CC2)cc1OCC | ? | 5.0% | ? | 6.3% | -68.5*
O=C(C/C=N\OCc1ccc([N+](=O)[O-])cc1)Nc1ccc(Br)cc1 | -11.4% | 3.1% | -28.3% | 2.6% | -65.5*
COc1ccccc1-n1c(-c2ccc(F)cc2)coc1=O | -10.6% | 0.1% | -13.5% | 0.7% | .
COc1ccccc1N(C)S(=O)(=O)c1ccc(C(=O)Nc2ccc3nc(C)sc3c2)cc1 | ? | -2.6% | ? | 5.1% | -84.7*
O=[N+]([O-])c1ccc(O)c(NC(=S)Nc2ccccc2)c1 | . | -12.5% | . | -3.6% | -89.5*
Cc1sc2ncnc(NCC(c3ccccc3)N(C)C)c2c1C (stereo not given) | 14.8% | 3.2% | -16.6% | 3.5% | -28.4
CC(=O)Nc1sc(N/N=C\c2ccccc2Cl)nc1-c1cccs1 | ? | 1.2% | 11.2µM* | -1.5% | -83.4*
Cc1ccc(S(=O)(=O)N2CCOCC2)cc1NC(=O)CN1CCN(c2ccc(O)cc2)CC1 | -3.4% | ? | -6.9% | -7.2% | -60.7*
COc1ccc(/C=C2\SC(=S)N(CCC(=O)NCCCn3ccnc3)C2=O)cc1 | . | 2.8% | . | 0.4% | -31.6
COc1ccccc1-n1c(/C=C/c2c(C)n(C)c3ccccc23)nc2ccccc2c1=O | -6.8% | 2.6% | -23.9% | . | -85.1*
Cn1c(=O)c2c(nc(NCCCN3CCOCC3)n2Cc2ccc(Cl)cc2Cl)n(C)c1=O | . | . | . | -6.3% | .
CC1CC1C(=O)OCc1cc(=O)n2cc(Br)ccc2n1 (stereo not given) | -4.7% | -3.6% | -13.5% | -0.3% | -82.9*
CCOC(=O)c1sc(NC(=O)CNCc2cccnc2)c(C(=O)OCC)c1C | -1.6% | -1.6% | -1.2% | 0.7% | -62.0*
Nc1c(S(=O)(=O)c2ccccc2)c2nc3ccccc3nc2n1/N=C/c1cccc(O)c1 | 11.2µM* | -5.9% | . | -1.5% | -101.1*
CC(C)CC(c1nnnn1C(C)(C)C)N1CCN(C2CCCC2)CC1 (stereo not given) | -14.0% | 2.9% | . | -1.2% | -13.6
CC(=O)c1cccc(NS(=O)(=O)c2ccc(-c3cnc(C4CC4)o3)cc2)c1 | . | -5.0% | . | -4.4% | -85.4*
CN(Cc1nc(Cc2ccccc2F)no1)[C@@H]1CS(=O)(=O)C[C@H]1O | . | 1.0% | . | -1.6% | 16.6
O=C1/C(=C/c2ccncc2)CCc2ccccc21 | . | ? | . | 12.6µM* | ?
Cc1cccc(Nc2nc(N)c([N+](=O)[O-])c(N3CC(C)CC(C)C3)n2)c1 (stereo not given) | ? | 8.3% | 20µM* | -0.5% | -62.8*
N#Cc1cc(-c2ccccc2)c[nH]c1=O | -5.0% | -4.2% | -1.1% | -1.8% | 4.0
Cc1nc(SCC(=O)N2CCNC2=O)c(C#N)c(C)c1C | -10.2% | -11.3% | -5.8% | . | -24.5
O=C(CCC(=O)N1CC2C[C@@H](C1)Cn1c2cccc1=O)NCCc1ccccc1F | 4.2% | 3.4% | 2.1% | -2.6% | 16.0
O=C(NNC(=O)c1ccc(Cn2cccn2)o1)NC12CC3CC(CC(C3)C1)C2 | -3.5% | 1.3% | -8.8% | -10.6% | -29.9
NC1=NC(=Nc2ccc(Br)cc2)c2ccccc21 | ? | 0.0% | ? | -4.1% | -61.2*
CCCc1cc(=O)n2nc(N3CCC(C(=O)N4CCN(c5cccc(OC)c5)CC4)CC3)sc2n1 | . | 1.4% | . | -0.2% | -70.1*
O=C(C[C@H]1C[C@H](C(=O)N2CCOCC2)[C@@]2(CCC3CCCC3)c3[nH]c4cc(-c5ccco5)ccc4c3CCN2C1=O)NCCN1CCOCC1 | ? | -0.5% | ? | . | -10.8
